# Results reported in the supplement of paper PMC10105736.
# Values without a mark were called inactive.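 Rule for the calls: active = MAPPIT score above the 99th percentile of random reference set scores in the same batch; inactive = at or below it.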
# Assays:
# Test in all cases: MAPPIT interaction score (arbitrary units); higher = stronger binary interaction signal, active = hit call of the paper
# 14-3-3epsilon = conditions: MAPPIT configuration: N-N; pair source set: Lit-BM-16
# Experimental: (§1)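 MAPPIT in HEK293T cells: Drosophila bait and prey ORFs (from the FlyBi ORF collection) were co-transfected in quadruplicate, with two wells stimulated by erythropoietin. Interaction-dependent JAK-STAT activation was read out with a STAT-responsive firefly luciferase reporter. Positive calls use the 99th percentile of random reference set (RRS) scores within each batch […]. Batches Dvs01 and Dvs02 used the N-N configuration and Dvs04 the N-C configuration. Pairs come from FlyBi screens, CuraGen, DPiM, Finley Y2H, Lit-BM-16, Lit-BS-16 and RRS.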
# CG5174 = conditions: MAPPIT configuration: N-N; pair source set: Curagen_low_conf
# Experimental: as §1
# LamC = conditions: MAPPIT configuration: N-N; pair source set: DPIM
# Experimental: as §1
# mon2 = conditions: MAPPIT configuration: N-N; pair source set: Curagen_low_conf
# Experimental: as §1
# par-1 = conditions: pair source set: Lit-BM-16
# Experimental: as §1
# sol = conditions: MAPPIT configuration: N-N; pair source set: Curagen_low_conf
# Experimental: as §1
# tral = conditions: MAPPIT configuration: N-N; pair source set: Lit-BS-16
# Experimental: as §1
# AP-1mu = conditions: MAPPIT configuration: N-C; pair source set: screen_4
# Experimental: as §1
# HLH54F = conditions: MAPPIT configuration: N-N; pair source set: Curagen_low_conf
# Experimental: as §1
# AP-2alpha = conditions: MAPPIT configuration: N-N; pair source set: DPIM
# Experimental: as §1
# CG9667 = conditions: MAPPIT configuration: N-N; pair source set: DPIM
# Experimental: as §1
# ACOX1 = conditions: MAPPIT configuration: N-N; pair source set: Curagen_low_conf
# Experimental: as §1
# mbo = conditions: pair source set: Lit-BM-16
# Experimental: as §1
# CG17377 = conditions: MAPPIT configuration: N-C; pair source set: screen_4
# Experimental: as §1
# Mst87F = conditions: MAPPIT configuration: N-N; pair source set: screen_2
# Experimental: as §1
# lawc = conditions: MAPPIT configuration: N-C; pair source set: screen_3
# Experimental: as §1
# 14-3-3zeta = conditions: pair source set: Lit-BM-16
# Experimental: as §1
# yki = conditions: MAPPIT configuration: N-N; pair source set: Lit-BM-16
# Experimental: as §1
# 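Note: HEK293T cells with Epo stimulation, STAT-responsive firefly luciferase reporter, fold induction versus unstimulated cells divided by the larger fold induction of two negative controls lacking either bait or prey.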
binder,measurement,setting,value
14-3-3zeta (protein) MSTVDKEELVQKAKLAEQSERYDDMAQAMKSVTETGVELSNEERNLLSVAYKNVVGARRSSWRVISSIEQKTEASARKQQLAREYRERVEKELREICYEVLGLLDKYLIPKASNPESKVFYLKMKGDYYRYLAEVATGDARNTVVDDSQTAYQDAFDISKGKMQPTHPIRLGLALNFSVFYYEILNSPDKACQLAKQAFDDAIAELDTLNEDSYKDSTLIMQLLRDNLTLWTSDTQGDEAEPQEGGDN,MAPPIT interaction score,14-3-3epsilon,3.94 (active)
same,MAPPIT interaction score,CG5174,0.738
same,MAPPIT interaction score,LamC,0.222
same,MAPPIT interaction score,mon2,0.305
same,MAPPIT interaction score,par-1; MAPPIT configuration: N-C,-0.258
same,MAPPIT interaction score,par-1; MAPPIT configuration: N-N,-0.148
same,MAPPIT interaction score,sol,1.59
same,MAPPIT interaction score,tral,0.0264
Cp38 (protein) MTRSTYIWALAACLIACASANYGSSQGYGPESGSGASDGGADAASAAAAAAGGAGGAGGEYGGANAGAGALESGADAAGVAQAGQSSYGSDQNIPYKPVNTKGNTLTSSITYPQNKGEILIHRPAPIIVKRPPTKVLVNHPPLVVKPAPVVLHKPPAIVLRKVYVKHHPRRVKVEPVFVNVVKPPAEKYFVNENKQGYGQGSQSHGHGHGHGGHGHGHSGHGHGGHGAGPHGPGPHDGGRALPAYASGADSAAASAGYQLLQSGNQGLSALANIAGEREGPYGPAPSHQHYSAGPAGHGGYAAPAY,MAPPIT interaction score,AP-1mu,0.503
TfIIB (protein) MASTSRLDNNKVCCYAHPESPLIEDYRAGDMICSECGLVVGDRVIDVGSEWRTFSNEKSGVDPSRVGGPENPLLSGGDLSTIIGPGTGSASFDAFGAPKYQNRRTMSSSDRSLISAFKEISSMADRINLPKTIVDRANNLFKQVHDGKNLKGRSNDAKASACLYIACRQEGVPRTFKEICAVSKISKKEIGRCFKLTLKALETSVDLITTADFMCRFCANLDLPNMVQRAATHIAKKAVEMDIVPGRSPISVAAAAIYMASQASEHKRSQKEIGDIAGVADVTIRQSYKLMYPHAAKLFPEDFKFTTPIDQLPQM,MAPPIT interaction score,AP-1mu,1.05
same,MAPPIT interaction score,HLH54F,-0.376
CG10417 (protein) MGAYLSHPKTDKTSTDQFNELLAVGASSMQGWRNSQEDAHNSILNFDNNTSFFAVYDGHGGAEVAQYCADKLPHFLKNLETYKNGQFEVALKEAFLGFDKTLLDPSIVSILKILAGEHNFVDAEADDYEEEDLAELQEESNLPLNEVLEKYKGLPQKKDLDLKSSDHKENFKMRSPYFRGRRAAALAAEATNKAVMDPSAKPDGSSTSAAAAAAALSADGVANSRNPSNVVNPMAGADSNTTTSINDLSTKNAALKDDSVNDQNEGSNGTDFKHTLVSSSNKKLFATGSNDMTELNQSSKNEFTNSSTSKEFERNINSSQDDEFTDDDADYEENDNVKSPDTSSAESSDCTENDDDGDEDGNEDSDEEETDEDQMANDNFCANMIEEPGKDSGCTAVVCLLQGRDLYVANAGDSRCVISRSGQAIEMSIDHKPEDDEEASRIIKAGGRVTLDGRVNGGLNLSRALGDHAYKTNVTLPAEEQMISALPDIKKLIITPEDEFMVLACDGIWNYMSSEEVVEFVRCRLKDNKKLSTICEELFDNCLAPNTMGDGTGCDNMTAVIVQFKKKLQELQSTIPPNQTEDKLLKTSENVSHSLNDQSASKRCASQNADADDEILEKNNSKRLKTDLEQENIKDRTPSPSNQNEDPTQKAIKEVTIIVSSS,MAPPIT interaction score,AP-2alpha,0.508
same,MAPPIT interaction score,CG9667,0.00387
emb (protein) MATMLTSDEAGKLLDFSQKLDINLLDKIVEVVYTAQGEQLRLAQSILTTLKEHPEAWTRVDSILEYSQNQRTKFYALQILEEVIKTRWKVLPRNQCEGIKKYVVSLIIKTSSDPIVMEQNKVYLNKLNMILVHILKREWPRNWETFISDIVGASKTNESLCMNNMVILKNLSEEVFDFSQGQITQTKAKHLKDTMCSEFSQIFTLCSFVLENSMNAALIHVTLETLLRFLNWIPLGYIFETQQIETLIFKFLSVPMFRNVTLKCLSEIAGLTAANYDENFATLFKDTMVQLEQIVGQNMNMNHVFKHGSDTEQELVLNLAMFLCTFLKEHGKLVEDAKYVDYLNQALMYLVMISEVEDVEVFKICLEYWNSLVEDLYNSEFFHPTLESTKRQQVYPRRRFYAPILSKVRFIMISRMAKPEEVLVVENENGEVVREFMKDTNSINLYKNMRETLVFLTHLDSVDTDRIMTLKLLNQVNGSEFSWKNLNTLCWAIGSISGAFCEEDEKRFLVTVIKDLLGLCEQKKGKDNKAIIASNIMYVVGQYPRFLRAHWKFLKTVVNKLFEFMHETHDGVQDMACDTFIKIAIKCRRYFVTIQPNEACTFIDEILTTMSSIICDLQPQQVHTFYEAVGYMISAQVDQVQQDVLIERYMQLPNQVWDDIISRASKNVDFLKNMTAVKQLGSILKTNVAACKALGHAYVIQLGRIYLDMLNVYKITSENIIQAIEVNGVNVNNQPLIKTMHVVKKETLNLISEWVSRSNDNQLVMDNFIPPLLDAILLDYQRCKVPSAREPKVLSAMAIIVHKLRQHITNEVPKIFDAVFECTLDMINKNFEDFPQHRLSFYELLQAVNAHCFKAFLNIPPAQFKLVFDSVVWAFKHTMRNVADMGLNILFKMLQNLDQHPGAAQSFYQTYFTDILMQIFSVVTDTSHTAGLPNHAIILAYMFSLVENRKITVNLGPIPDNMIFIQEYVASLLKSAFTHLSDNQVKVFVTGLFNLDENVQAFKEHLRDFLIQIREATGEDDSDLYLEEREAALAEEQSNKHQMQRNIPGMLNPHELPEDMQDE,MAPPIT interaction score,ACOX1,1.6
same,MAPPIT interaction score,mbo; MAPPIT configuration: N-C,1.34
same,MAPPIT interaction score,mbo; MAPPIT configuration: N-N,1.54
spin (protein) MSLKHQKQSYQPLPTAAAMDNPAMIQSSGSSGSSSSEEGGSREDVANLSPLGLPTTYSSQQLMPSDTDSMEEERHRLRPHHHHHHPLGEHHHIPGIPPSAVVPSRLSSVGRSQWFTVTVLCFVNLINYMDRFTIAGVLTDVRNDFDIGNDSAGLLQTVFVISYMVCAPIFGYLGDRYSRPWIMAVGVGLWSTTTLLGSFMKQFGWFIAFRALVGIGEASYSTIAPTIISDLFVHDMRSKMLALFYFAIPVGSGLGYIVGSKTAHLANDWRWALRVTPILGIVAVFLILLIKDPVRGHSEGSHNLEATTYKQDIKALVRNRSFMLSTAGFTCVAFVAGALAWWGPSFIYLGMKMQPGNENIVQDDVAFNFGVITMLAGLLGVPLGSFLSQYLVKRYPTADPVICAFGLLVSAPLLTGACLLVNSNSVGTYALIFFGQLALNLNWAIVADILLYVVVPTRRSTAEAFQILISHALGDAGSPYLVGAISEAIMKHLHKNPSDSGLTTELRSMSQVAGSAISNATQVIAEATTSLMETARSSASQEYSDVEQFEGLQYALFSTSFVEVLGGIFFIFTACFIIKDKYNATRGLQDATAQQQQRDERGQIA,MAPPIT interaction score,AP-1mu,2.01
same,MAPPIT interaction score,CG17377,1.62
same,MAPPIT interaction score,Mst87F,2.13
same,MAPPIT interaction score,lawc,1.7
14-3-3epsilon (protein) MTERENNVYKAKLAEQAERYDEMVEAMKKVASMDVELTVEERNLLSVAYKNVIGARRASWRIITSIEQKEENKGAEEKLEMIKTYRGQVEKELRDICSDILNVLEKHLIPCATSGESKVFYYKMKGDYHRYLAEFATGSDRKDAAENSLIAYKAASDIAMNDLPPTHPIRLGLALNFSVFYYEILNSPDRACRLAKAAFDDAIAELDTLSEESYKDSTLIMQLLRDNLTLWTSDMQAEEVDPNAGDGEPKEQIQDVEDQDVS,MAPPIT interaction score,14-3-3zeta; MAPPIT configuration: N-C,1.51
same,MAPPIT interaction score,14-3-3zeta; MAPPIT configuration: N-N,4.99 (active)
same,MAPPIT interaction score,par-1; MAPPIT configuration: N-C,-0.702
same,MAPPIT interaction score,par-1; MAPPIT configuration: N-N,-0.144
same,MAPPIT interaction score,yki,0.198
